This is one part of the list. The source made the active and inactive calls.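 Rule for the calls: active = yeast growth recovered at 30 hours, either rising with dose fitted slope above 0.001 or with average optical density gain above 0.07 (some results past the limit were not filed as active); inactive = growth falling with dose or no effect.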

This test can be described thus: concentration-response growth rescue in JHY4D yeast depleted of SDO1, OD600, diseases with bone marrow failure (AID 949).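 For OD recovery: gain in OD600 from 0 h to 30 h averaged across all seven doses.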 The note with it: S. cerevisiae JHY4D (SDO1-depleted) growth rescue, OD600, 30 h, efflux-deficient strain, SNQ2 and PDR5 mutated; OD recovery: stronger effect = higher value; dose-response slope: measured here: 30 h OD slope vs dose.

In the case of `CC(=O)Nc1ccc(S(=O)(=O)NCCc2ccccc2)cc1`, the OD recovery is 0.0591 (inactive) and the dose-response slope turned out to be 0.00092.

Regarding `COc1ccc(-c2nnco2)cc1OC`, the OD recovery was 0.0477 (inactive) and the dose-response slope turned out to be 0.000454.

In the case of `Cc1[nH]c2ccccc2c1C(=O)CSCC(=O)O`, the OD recovery was 0.11 (active) and the dose-response slope was -0.000672.

`O=S(=O)(/N=C(/Nc1ccccn1)c1ccccc1)c1ccc(Cl)cc1`: the OD recovery was 0.0469 (inactive) and the dose-response slope amounted to 0.000638.

For `COc1ccc(CNC(=O)c2c(C)cc(=O)oc2C)cc1OC`, the OD recovery is 0.0773 (active) and the dose-response slope is 0.000182.

As to `COc1ccc(/C(C)=N/NC(=O)CCC(=O)Nc2ccc(Cl)cc2Cl)c(OC)c1`, the OD recovery is 0.11 (active) and the dose-response slope stood at 0.000741.

Take `COc1cc(OC)nc(S(C)(=O)=O)n1`: the OD recovery is 0.0647 (inactive) and the dose-response slope is 0.000101.

As for `CCOc1cccc2c1OC1(CCCCC1)N1N=C(c3cccnc3)CC21` (configuration not stated), the OD recovery is 0.0606 (inactive) and the dose-response slope is -0.000222.

As to `COc1ccc(OCC(=O)NNC(=O)c2ccc(-c3ccccc3)cc2)cc1`, the OD recovery is 0.0649 (inactive) and the dose-response slope is -0.000252.

Take `O=C(CSc1nc(-c2ccco2)cc(C(F)(F)F)n1)NCc1cccs1`: the OD recovery was 0.072 (active) and the dose-response slope is 0.00107.

As to `COc1cccc(-c2nnc(NC(=O)c3ccc(S(=O)(=O)N(CC(C)C)CC(C)C)cc3)o2)c1`, the OD recovery is 0.0821 (active) and the dose-response slope is -0.000585.

Take `CN(C)c1ccc(Nc2c3c4c(cccc4n(C)c2=O)C(=O)c2ccccc2-3)cc1`: the OD recovery was 0.0269 (inactive) and the dose-response slope is -0.000458.

Turning to `Cc1oc2nc(SCC(=O)NCc3cccnc3)nc(N)c2c1C`, the OD recovery is 0.0937 (active) and the dose-response slope stood at 0.000887.

Take `CS(=O)(=O)Nc1ccc(C(=O)N2CCCC2)cc1`: the OD recovery is 0.0956 (active) and the dose-response slope amounted to 0.000226.

With `CC(C)OC(=O)c1c(NC(=O)c2ccco2)sc2c1CCCC2`, the OD recovery is 0.0368 (inactive) and the dose-response slope stood at 0.000949.

Turning to `O=C(COC(=O)/C=C/c1cccc(Cl)c1)NCCc1ccccc1`, the OD recovery was 0.091 (active) and the dose-response slope is -0.000894.

The values are drawn from PubChem BioAssay AID949 (Emory University Molecular Libraries Screening Center, 2007).
